The campaign covered roughly 190,000 compounds. About 1,300 (0.68%) were called active. No stated cut-off is given here; in the data, active means inhibition above about 50%; inactive means the rest. Many of the other results were omitted from the sample, so actives are more common in it than they were.
molecular target: Mannose-6-phosphate isomerase (Homo sapiens) (UniProt P34949); assay: human PMI inhibitors, high substrate, primary screen, biochemical, fluorescence intensity, high mannose 6-phosphate (AID 1220); conditions: recombinant PMI enzyme, coupled fluorescence intensity; at 20 µM; active compounds read high
Sequence (P34949 whole entry, looked up): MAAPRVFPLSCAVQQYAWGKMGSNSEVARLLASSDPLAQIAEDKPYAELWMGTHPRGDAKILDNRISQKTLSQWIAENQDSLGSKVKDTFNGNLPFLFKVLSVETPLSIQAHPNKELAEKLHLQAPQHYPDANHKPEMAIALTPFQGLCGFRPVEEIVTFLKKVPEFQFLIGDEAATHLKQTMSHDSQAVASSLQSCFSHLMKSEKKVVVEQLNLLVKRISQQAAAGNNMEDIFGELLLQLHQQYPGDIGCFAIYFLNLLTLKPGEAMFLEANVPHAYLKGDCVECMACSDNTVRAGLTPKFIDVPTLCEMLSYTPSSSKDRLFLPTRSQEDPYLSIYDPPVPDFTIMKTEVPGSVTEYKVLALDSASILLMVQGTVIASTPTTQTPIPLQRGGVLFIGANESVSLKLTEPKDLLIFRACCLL

| Compound | inhibition |
| --- | --- |
| Nc1nc2c(s1)COc1ccccc1-2 | 11.1% (inactive) |
| CCSC1=NCCN1S(=O)(=O)c1ccccc1 | 7.2% (inactive) |
| O=C(NCCCN1CCCC1=O)C1CCCO1 (stereo not given) | 5.1% (inactive) |
| C#CCOCCOCCOCCNc1nc(N2CCN(C(=O)[C@H]([C@@H](C)CC)n3cc(CCCCN)nn3)CC2)nc(N2CCN(C(=O)[C@H](C)n3cc(CCC(=O)O)nn3)CC2)n1 | -27.7% (inactive) |
| O=C(O)c1cccc(NS(=O)(=O)c2ccc(C3CCCCC3)cc2)c1 | -7% (inactive) |
| COc1cc(CNCCCCO)ccc1OCc1ccccc1F | 2.9% (inactive) |
| Oc1ccc2ccccc2c1C=Nc1ccccc1-c1nc2ccccc2[nH]1 | 22.9% (inactive) |
| O=C(c1ccccc1)c1cc2ccccc2o1 | -9.2% (inactive) |
| COc1cc(CN2CCN(C(=O)CC(C)C)CC2)cc(OC)c1OC | -4.9% (inactive) |
| Cc1ccc(Nc2cc(C)nc3c(C)ccc([N+](=O)[O-])c23)cc1 | 10.2% (inactive) |
| COCCN1CC(=O)N(c2cccc(C)c2C)C(c2ccc(Cl)cc2)C1=O (stereo not given) | -1.2% (inactive) |
| O=C(Nc1ccc2c(c1)OCCO2)Nc1ccc2c(c1)OCO2 | 13% (inactive) |
| CN1c2ccccc2N(C)C1c1c(O)ccc2ccccc12 | 55.3% (active) |
| COc1cc(OC)cc(C(=O)NNC(=S)NCc2ccco2)c1 | -10.1% (inactive) |
| Cc1ccc(C(=O)NC(=S)Nc2cccc(NC(=O)c3ccccc3)c2)cc1[N+](=O)[O-] | 0.9% (inactive) |
| CCOC(=O)c1cc(CC)sc1/N=C/C1=C(O)CCCC1=O | 14.3% (inactive) |
| C[C@@H]1NC(=O)[C@H](CCCN=C(N)N)NC(=O)c2cc([N+](=O)[O-])cc(I)c2OCC[C@@H](C(N)=O)NC1=O | -20.7% (inactive) |
| O=C(NC1Cc2ccccc2C1)c1cc(COc2ccc(F)cc2Cl)on1 | -6.1% (inactive) |
| CC1CCN(S(=O)(=O)Cc2ccccc2Cl)CC1 | 56.9% (active) |
| COc1ccc(C(=O)NCCSc2ccccc2)cc1 | 7.1% (inactive) |

| Compound | inhibition |
| --- | --- |
| CC(=O)c1ccc(N(C)C)c2c(N(C)C)cccc12 | 38.5% (inactive) |
| CC1CC(NC(=O)c2ncn[nH]2)CC(C)(C)C1 (stereo not given) | -12.5% (inactive) |
| NC(=O)C1=C[C@@H](c2ccc(Br)cc2)C[C@@H](OCc2ccc(CO)cc2)O1 | 27.4% (inactive) |
| Nc1cc(Cl)nc(N/N=C/c2c(O)ccc3ccccc23)n1 | 13.3% (inactive) |
| CCCCCN1C=CC(=C2C(=O)c3ccccc3C2=O)C=C1 | -2.8% (inactive) |
| O=C(Oc1cccc2cccnc12)c1ccc2c(c1)OCCO2 | 29.5% (inactive) |
| Cc1cc(C)c2ccc(C)[n+]([O-])c2c1O | -26.8% (inactive) |
| OCCCNC(=S)Nc1ccc2nc(-c3ccccn3)c(-c3ccccn3)nc2c1 | 14.4% (inactive) |
| CC(=O)Nc1ccc(N(C(=O)CNC(=O)c2ccco2)C(C(=O)NCC2CCCO2)c2ccccc2)cc1 (stereo not given) | -1.6% (inactive) |
| CCOC(=O)c1c(N)c(C#N)cn1-c1ccccc1 | 10% (inactive) |
| COc1cc(C)nc(N2CCC(C(=O)NC3CCCCC3)CC2)n1 | 3.7% (inactive) |
| CCn1c(SCC(=O)c2ccc(C)cc2)nnc1-c1ccoc1C | -13.6% (inactive) |
| Cc1ccc2c(c1)nnn2C1CCN(S(=O)(=O)c2ccc(C(=O)N3C(C)CCCC3C)cc2)CC1 (stereo not given) | 53% (active) |
| N#C/C(=C/c1ccc(N2CCOCC2)o1)c1ccc(Br)cc1 | 50.4% (active) |
| CC1CN(C2=Nc3cccc4cccc2c34)CC(C)O1 (stereo not given) | 59.2% (active) |
| CN(C)N1C(N)=C(C#N)C(c2ccsc2)C2=C1CCCC2=O (stereo not given) | 61% (active) |
| Cc1onc(-c2c(F)cccc2Cl)c1C(=O)N1CCCc2ccccc21 | 4.2% (inactive) |
| O=[N+]([O-])c1c(NCCO)cc(N2CCN(Cc3ccc4c(c3)OCO4)CC2)c2nonc12 | 49.1% (inactive) |
| COc1ccc(OC/C(O)=C(\C#N)c2nc3ccccc3[nH]2)cc1 | 1.2% (inactive) |
| Cc1ccc(CN(Cc2ccco2)C(=S)Nc2ccccc2C)cc1 | 8.6% (inactive) |

| Compound | inhibition |
| --- | --- |
| COc1ccc(C(=O)O/N=C(/C)c2cccs2)cc1 | -4.4% (inactive) |
| CCOc1ccccc1NC(=O)C1CCN(S(=O)(=O)c2c(C)noc2C)CC1 | 2.7% (inactive) |
| Cc1ccc(N=Cc2ccc(N(C)C)cc2)cc1C | 10% (inactive) |
| COC(=O)C(C)Sc1nc(N)c(NC(=O)c2ccco2)c(=O)[nH]1 (stereo not given) | 1.6% (inactive) |
| COc1cccc(N=Cc2ccc(O)cc2O)c1 | 52.5% (active) |
| Cc1cccc(N2CSC3=C(C#N)C(c4ccc(C)o4)CC(=O)N3C2)c1 (stereo not given) | -1.2% (inactive) |
| Cn1ccnc1C(O)c1ccccc1 (stereo not given) | 15.2% (inactive) |
| CC(=O)N1CCC2(CC1)CC(=O)c1cc(OCC(=O)N3CCOCC3)ccc1O2 | -1.2% (inactive) |
| O=C1C(Cl)=C(NCCCO)C(=O)c2ccccc21 | 2.8% (inactive) |
| CN1C(=O)CC(Nc2cccc3cccc(N)c23)C1=O (stereo not given) | 49.7% (inactive) |
| Cc1cccc(/N=C/c2c(O)ccc3oc4c(c23)CCCC4)n1 | 13.6% (inactive) |
| CCS(=O)(=O)NCCc1cc2cc(C)c(C)cc2[nH]c1=O | 0.4% (inactive) |
| COc1ccc(NC(=O)NS(=O)(=O)c2ccc(C)cc2)c(OC)c1 | 57.2% (active) |
| Oc1ccccc1NCC(O)Cn1ccc2ccccc21 (stereo not given) | 55.3% (active) |
| COc1ccc(CCC(=O)N2c3ccccc3CC2C)cc1 (stereo not given) | 14.3% (inactive) |
| CC(C)c1ccc(OCC(=O)NCCO)cc1 | 55.1% (active) |
| CCN1CCN(C(c2cccs2)C(C)NC(=O)NC2CCCCC2)CC1 (stereo not given) | 6% (inactive) |
| COc1ccc(NC(=S)Nc2ncccc2C)cc1OC | 55.1% (active) |
| COc1ccc(OC)c(NC(=O)N[C@@H](Cc2ccccc2)C(=O)O)c1 | 8.2% (inactive) |
| CN1CCN(S(=O)(=O)c2ccc(NC(=O)c3csc4ccccc34)cc2)CC1 | -13.4% (inactive) |

— PubChem BioAssay AID1220 (Sanford-Burnham Center for Chemical Genomics, 2008)
